Records with an inconclusive call do not appear. Where a call stands in place of a potency, no number is given. Active and inactive are the calls of the source. Calls come from the whole dose curve; as a rule, active = well fitted activation curve with a large enough effect in the repeat runs; inconclusive = weak or mixed curves; inactive = flat fitted curve, though single readings scatter.
Assay: A CellTox Green Cytotoxicity Assay to monitor cytotoxicity in HEK293 cells - 24 hour (AID 1224875); note: nearly all actives have a fitted effect of over 45% in size
Conditions: CellTox Green fluorescence; series mostly up to 76.8 µM
Excerpt: National Center for Advancing Translational Sciences [NCATS]
NIH Chemical Genomics Center [NCGC]
U.S. Environmental Protection Agency [EPA]
National Institutes of Environmental Health Sciences [NIEHS]
National Toxicology Program [NTP]
Cell-based models are critical for drug discovery. Determining the natural cytotoxic effects resulting from test compounds is an essential research activity. A CellTox Green Cytotoxicity Assay to monitor cytotoxicity in real time of continues cell culture during 40 hours of the compound treatment was used to screen Tox21 10K library compounds in Hek293 cells. CellTox Green Cytotoxicity Assay is a nonlytic, homogeneous, biofluorescent method to measure cytotoxicity in cell culture after experimental manipulation. The assay system uses a proprietary asymmetric cyanine dye that is excluded from viable cells but preferentially stains the dead cell's DNA. […] Viable cells produce no appreciable increases in fluorescence. Therefore, the fluorescence signal produced by the binding interaction with dead cell DNA is proportional to cytotoxicity.
The mixture of Hek293 cell suspension and reagents were dispensed at 600cells/6 ul/well in 1536-well tissue culture treated black solid bottom plates using a Multidrop dispenser. After the assay plates were incubated at a 37 C/5% CO2 incubator for 5 hours, 23 nL of compounds dissolved in DMSO, positive and negative controls was transferred to the assay plate by a pintool work station. The plates were incubated at 37 C for 40 hours. The fluorescence intensity were measured at 0h, 8h, 16h, 24h, 32h and 40h time points using ViewLux plate reader during compound treatment.

SMILES | Potency
CC1=NN(c2ccccc2)C(=O)C1 | inactive
CC(C)Cc1ccc(C(C)C(=O)O)cc1 (stereo not given) | inactive
NC(=O)N1c2ccccc2C=Cc2ccccc21 | inactive
COc1ccc(O)cc1 | inactive
Nc1ccc(N=Nc2ccccc2)c(N)n1 | inactive
CCN(CC)CCOC(=O)c1ccc(N)cc1 | inactive
CCCCCCCCOc1ccc(C(=O)c2ccccc2)c(O)c1 | inactive
COC1=CC(=O)C[C@@H](C)[C@]12Oc1c(Cl)c(OC)cc(OC)c1C2=O | inactive
NC(=O)NO | inactive
C1CNCCN1 | inactive
Cc1cccc(C)c1O | inactive
CC(=O)c1ccc(S(=O)(=O)NC(=O)NC2CCCCC2)cc1 | inactive
CCOCCO | inactive
COc1ccccc1O | inactive
NC(=O)N/N=C/c1ccc([N+](=O)[O-])o1 | inactive
C=CCOC(=O)CC(C)C | inactive
CCOC(=O)C(C)(C)Oc1ccc(Cl)cc1 | inactive
c1ccc2[nH]c(-c3cscn3)nc2c1 | inactive
Oc1cccc(O)c1 | inactive
Cc1c(N(C)C)c(=O)n(-c2ccccc2)n1C | inactive

SMILES | Potency
C=C(C)C(N)=O | inactive
O=C(O)CN(CC(=O)O)CC(=O)O | inactive
CCc1cc(C(N)=S)ccn1 | inactive
O=C1OC(c2ccc(O)cc2)(c2ccc(O)cc2)c2ccccc21 | inactive
COCC(C)N (stereo not given) | inactive
C[C@]12C=CC(=O)C=C1CC[C@@H]1[C@@H]2C(=O)C[C@@]2(C)[C@H]1CC[C@]2(O)C(=O)CO | inactive
OC[C@@H](O)[C@@H](O)[C@H](O)[C@H](O)CO | inactive
N[C@@H](Cc1c[nH]c2ccccc12)C(=O)O | inactive
O=C(O)CCCCC1CCSS1 (stereo not given) | inactive
OCCCc1ccccc1 | inactive
CCCCC/C(C=O)=C\c1ccccc1 | inactive
COc1cc(O)c(C(=O)c2ccccc2)cc1S(=O)(=O)O | inactive
CC1=C(/C=C/C(C)=C/C=C/C(C)=C/C(=O)O)C(C)(C)CCC1 | inactive
NCCNc1cccc2ccccc12 | inactive
O=C1CCCCCN1 | inactive
CCCCNC(=O)NS(=O)(=O)c1ccc(N)cc1 | inactive
O=C(O)Cc1cccc2ccccc12 | inactive
O=C(OCc1ccccc1)c1ccccc1 | inactive
CCCCOCCOCCSC#N | inactive
N[C@@H](Cc1c[nH]c2ccc(O)cc12)C(=O)O | inactive

Reference: PubChem BioAssay (Tox21)
